# Most compounds without a hit are left out; they make up all but 4.5% or so of the library.
# Rtt109 Vps75 – inhibitors of Candida albicans Rtt109/Vps75 histone acetyltransferase | inhibition, % at 34.9 µM | AID 540336 | purified Rtt109/Vps75, ThioGlo CoA-SH fluorescence, 4 h | 0.16% of 330,000 active;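 active = inhibition of at least 50% in every replicate; inconclusive = best replicate reaches 50% inhibition but some replicates fall short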
# Rce1 inh – inhibitors of yeast Ras-converting enzyme | Q03530 | yeast membranes, quenched prenylated peptide cleavage fluorescence | calls only | 0.27% of 290,000 active;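 active = fall in fluorescence gain of 50% or more versus controls, with final raw signal at or below 3038400; inconclusive = same 50% fall but final raw signal above 3038400; inactive = fall in fluorescence gain under 50%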;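 note: plate controls were neutral control wells for no effect and wells lacking membranes for full effect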
# Efflux pump inh – inhibitors of Candida antifungal efflux pumps expressed in yeast; S. cerevisiae Candida pump triplex, Nile Red efflux; inhibition, % at 10 µM; 0.44% of 330,000 active;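 active = plate passing quality check with inhibition over a set limit, or well fluorescence over plate mean plus 4 SD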;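 note: Nile Red retained in pooled yeast measured as flow cytometry median fluorescence; 0% = buffer negative control and 100% = Enniatin B positive control; higher means more Nile Red kept so more efflux inhibition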
# HDAC3 inh – inhibitors of human histone deacetylase 3 | O15379 | recombinant HDAC3, fluorogenic peptide/trypsin coupled, fluorescence | inhibition, % at 8.3 µM | 0.15% of 320,000 active | AID 2718; in the data active = inhibition above about 26%, passing the limit was not always enough; inconclusive = no clear call, values can overlap the other calls
# Target sequence (O15379 whole entry, looked up): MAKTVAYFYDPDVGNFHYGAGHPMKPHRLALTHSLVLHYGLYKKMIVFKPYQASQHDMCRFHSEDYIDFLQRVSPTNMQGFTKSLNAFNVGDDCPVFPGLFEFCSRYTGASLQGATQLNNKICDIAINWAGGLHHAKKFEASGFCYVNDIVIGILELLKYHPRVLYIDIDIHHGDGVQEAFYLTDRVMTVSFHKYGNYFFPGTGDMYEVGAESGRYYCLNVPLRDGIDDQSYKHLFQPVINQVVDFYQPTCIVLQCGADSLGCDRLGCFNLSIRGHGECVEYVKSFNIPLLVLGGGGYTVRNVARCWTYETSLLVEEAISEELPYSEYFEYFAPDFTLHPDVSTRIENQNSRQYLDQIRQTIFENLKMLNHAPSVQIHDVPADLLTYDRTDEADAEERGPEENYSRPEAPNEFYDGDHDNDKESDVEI
# GRK2 inh – blocks RNA aptamer binding to human GRK2; AID 488847; P25098; 0.59% of 330,000 active; inhibition of aptamer binding, % at 10 µM; bead flow cytometry, FAM-aptamer displacement from GRK2;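 active = inhibition of aptamer binding above 40%, roughly 3 SD of noise, on plates passing a quality check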;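 note: median bead fluorescence of bound FAM aptamer so fluorescent compounds give negative values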
# ALR H2O2 inh – inhibitors of human sulfhydryl oxidase ALR | inhibition, % (concentration not given with the values) | P55789 | 3.8% of 290,000 active | purified ALR, DTT oxidation, H2O2 HRP-luminol luminescence;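 active = mean replicate inhibition above about 79%, with every replicate also reaching it, limit read from the data; inconclusive = only one of the two criteria met; inactive = mean below limit and not every replicate reaching it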
# The depositor's hits bear a star; i = inactive; ? = inconclusive; . = no result shown; + = active, no number.
SMILES,Rtt109 Vps75,Rce1 inh,Efflux pump inh,HDAC3 inh,GRK2 inh,ALR H2O2 inh
CC(=O)N1CCN=C1SCc1cccc(F)c1,13,i,0,-5,0,97*
N#C/C(=C\c1cccc([N+](=O)[O-])c1)c1nnc2n1CCCCC2,-19,i,0,2,100*,16
COc1ccc(NC(=S)NCc2ccc(F)cc2)c(OC)c1,-1,i,0,12,2,99*
CCN(C(=O)CSc1ccc2c(c1)OCCO2)C1CCS(=O)(=O)C1 (stereo not drawn),.,i,0,-1,0,92*
C=CCNC(=S)NNC(=O)c1ccc(=O)n(Cc2ccccc2)c1,-4,i,0,?,0,16
Nn1c(SCc2cccc3ccccc23)nnc1-c1ccco1,-5,i,0,4,1,99*
Cc1nnc(SCC(=O)NC(C)(C)C)n1NCc1ccc(N(C)C)cc1,0,i,0,2,2,81*
CCN(CC)c1ccc(NS(=O)(=O)c2ccc3c(c2)oc(=O)n3C)c(C)c1,8,?,0,3,2,99*
NC(=O)NC(CC(=O)NNC(=O)c1cccs1)c1ccc(Cl)cc1 (stereo not drawn),-8,.,0,2,0,-2
COCCn1c(=S)[nH]c2cc(C(=O)NCC3CCCO3)ccc2c1=O (stereo not drawn),3,i,0,0,0,98*
Cc1ccccc1NC(=O)Cc1nc(CCl)cs1,3,i,1,-5,18,92*
COc1cc(-c2nc3ccccn3c2/N=C/c2cc(OC)c(OC)c(OC)c2)ccc1O,-4,+,0,-2,2,?
COc1ccc(-c2nc(CN3CCC(C(=O)NC4CC4)CC3)c(C)o2)cc1OC,0,i,0,-6,0,-4
CCOC(=O)c1sc(NNC(=O)c2ccc(C)cc2)nc1C,-8,i,0,-4,0,.
O=C(CNC(=O)c1cccnc1)N/N=C/c1ccc(O)cc1O,-1,i,0,2,0,78*
Cc1ccc(CN2C(=O)CC(Nc3ccc(N4CCOCC4)cc3)C2=O)cc1 (stereo not drawn),-5,i,1,-5,0,99*
O=C(NCCCN1CCCC1=O)c1cccc(S(=O)(=O)Nc2ccc(Br)cc2)c1,-14,i,0,-3,2,-7
Cc1ccccc1C(=O)Nc1cccc(C(=O)N/N=C/c2ccc3c(c2)OCO3)c1,7,.,0,2,1,-1
OCCNc1nc(Nc2cccc(O)c2)nc2ccccc12,7,i,0,1,0,95*
O=C(COc1ccccc1)NC1CCCCCCC1,1,i,0,2,1,-6
COc1ccc(Br)cc1CN(C)C(C)C(=O)Nc1cccc(C(C)=O)c1 (stereo not drawn),53*,i,0,?,0,4
COc1cc(OC)c(C2CC(=O)N3CN(c4ccccc4C)CSC3=C2C#N)cc1OC (stereo not drawn),.,i,0,2,0,-19
O=C(Nc1ccc2nc3n(c(=O)c2c1)CCCCC3)c1c(F)ccc([N+](=O)[O-])c1F,-12,i,1,1,0,6
C=CCc1cc(/C=C2/NC(=S)NC2=O)cc(OC)c1O,-9,i,0,2,5,34
CCn1c2ccccc2c2cc(NC(=O)C(C)C)ccc21,-2,i,0,?,0,1
SMILES,Rtt109 Vps75,Rce1 inh,Efflux pump inh,HDAC3 inh,GRK2 inh,ALR H2O2 inh
CCOc1ccc(S(=O)(=O)NCCC(=O)OCC(=O)NC(=O)c2cccn2C)cc1,2,.,0,2,0,-9
COC(=O)CNC(=O)c1ccc(F)cc1,.,i,0,4,2,-43
CCCOC1CCCN(C(=O)CCc2nnc(-c3ccc4c(c3)OCO4)o2)C1 (stereo not drawn),5,.,0,-3,8,-2
COc1ccc(-c2noc(CCC(=O)N3CCN(c4ccccc4F)CC3)n2)cc1,11,.,0,.,0,.
Cc1cccc(N=C(NO)c2nonc2N)c1,12,i,0,-1,11,89*
Cc1cc(C)nc(NS(=O)(=O)c2ccc(NC(=O)c3ccccc3C)cc2)n1,1,i,0,2,2,-10
C[N+]1(CCCCSc2ccc(O)cc2)CCCCC1,-32,i,1,-4,0,99*
CCc1noc(C)c1C(=O)OC(C)C(=O)c1c(C)[nH]c2ccccc12 (stereo not drawn),2,.,0,5,1,3
COCCN(C(=O)c1ccc(OC2CCN(S(=O)(=O)N(C)C)CC2)cc1)C(C)C,-1,i,0,-7,6,-3
Cc1cccc2c(SCC(N)=O)nc(-c3ccccc3)nc12,-1,i,0,-6,0,-3
Cc1ccc(N/N=C/c2c(O)cc(C)oc2=O)cc1,-4,i,0,-4,1,99*
COc1ccc(OC)c(/C=C/C(=O)OCC(=O)Nc2ccc(Cl)c(S(=O)(=O)N(C)C)c2)c1,-19,i,0,-10,4,-2
COc1ccccc1C(CNC(=O)C(CCSC)NS(=O)(=O)c1ccccc1F)N1CCCC1 (stereo not drawn),5,i,0,1,0,-2
COc1ccc(C(=O)Nc2cc(C(=O)c3ccccc3)c(C)oc2=O)cc1,0,i,0,3,6,14
COc1ccc(C2=CC(=O)C[C@H](c3ccc(F)cc3)C2)c(OC)c1,-5,.,0,1,4,5
C/C(=N\Nc1nc2ccccc2[nH]1)c1ccc2c(c1)OCO2,-10,i,0,2,0,100*
COc1ccccc1NC(=O)CSc1nc(O)cc(=O)n1C,22,i,0,-3,1,99*
Cc1ccc(-c2nc(CS(=O)CC(=O)NCc3ccccc3)c(C)o2)cc1 (stereo not drawn),6,i,0,.,0,98*
CCN(CCCNC(=O)COc1cc(=O)n(CC)c2ccccc12)c1ccccc1,10,i,0,2,0,99*
CSc1nsc(SCC(=O)Nc2cccc(C(=O)O)c2)n1,-12,i,0,1,0,7
CCOc1ccc(C2C(C(=O)c3ccc(C)o3)=C(O)C(=O)N2c2cc(C)on2)cc1OC (stereo not drawn),2,i,0,-2,4,3
COc1ccc(/C=N/NC(=O)C(=O)N2CCCCCC2)cc1O,-17,.,0,4,0,83*

# Compound activity (PubChem)
